# PubChem BioAssay (NCI)
# “And” between values parts separate entries of the source, which are not always exact repeats. Identical values can stand only once. The panel holds about 79,000 compounds, 15% with a hit somewhere; the sample as a whole holds those more often. A structure can be active in one record and inactive in another. The source made the active and inactive calls. Rule as the data show it: active = growth inhibition above about 70%; inactive = the rest.
# Experiment: NCI Yeast Anticancer Drug Screen. Data for the mec2-1 strain (AID 157)
# Conditions: S. cerevisiae mec2-1 strain, at 50.0 µM, stronger effect = higher value
# Method in brief: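 Growth inhibition is read against vehicle-treated controls after compound exposure of the mec2-1 yeast strain, which is defective in DNA damage repair or cell cycle control.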
row,SMILES,growth inhibition
1,O=C(O)C1(O)C[C@@H](O)C(O)[C@H](O)C1 (some centres undefined),0.15% (inactive) and -14.2% (inactive)
2,C1CCC(N2CN(C3CCCCC3)C2)CC1,-11.9% (inactive) and 0.5% (inactive)
3,O=P(O)(O)Oc1ccccc1,-6.25% (inactive) and 6.05% (inactive)
4,CCOc1ccc(C=O)cc1OC,-53.1% (inactive) and -10.4% (inactive)
5,OC1C2COC(O2)C(O)C1O (centres undefined),-5.45% (inactive) and -7.65% (inactive)
6,Cn1c(=O)c2[nH]cnc2n(C)c1=O,-16.1% (inactive) and 2.3% (inactive)
7,CC1C(=O)c2cc3c(cc2CCN(C)Cc2c1ccc1c2OCO1)OCO3 (centres undefined),-16.4% (inactive) and 5.75% (inactive)
8,O=CC(O)C(O)C(OC1OC(CO)C(O)C(O)C1O)C(O)CO (centres undefined) (tested in a mixture with another compound),96.5% (active) and 36.4% (inactive)
9,CC(C)(O)C(I)C[n+]1ccccc1 (centres undefined),41.6% (inactive) and -2.95% (inactive)
10,CC1(C)OC2OC(C(COS(C)(=O)=O)OS(C)(=O)=O)C(OS(C)(=O)=O)C2O1 (centres undefined),2.6% (inactive) and 9.75% (inactive)
11,Cc1ccc(S(=O)(=O)N(C)c2ccccc2)cc1,-50.7% (inactive) and -1.25% (inactive)
12,CC1CC(C)(C)C2=NCCN21 (centres undefined),-23.6% (inactive) and -28.6% (inactive)
13,O=C1C2C3C=CC(C3)C2C(=O)N1O (centres undefined),-7.6% (inactive) and -8.3% (inactive)
14,C=C1C(=O)OC2/C=C(/C)C3CC(O)C(C)(CC(OC(=O)/C(C)=C/C)C12)O3 (centres undefined),-12.9% (inactive) and -20.4% (inactive)
15,O=C(O)C(Cc1ccc(O)cc1)NS(=O)(=O)Cc1ccccc1 (centres undefined),-5.85% (inactive) and 17.5% (inactive)
16,N#Cc1c(-c2ccccc2)cc(-c2ccccc2)n(C2OC(CO)C(O)C(O)C2O)c1=O (centres undefined),-2.85% (inactive) and -9.1% (inactive)
17,O=C1NC(=O)C(CO)(c2ccccc2)N1 (centres undefined),2% (inactive) and -11.6% (inactive)

row,SMILES,growth inhibition
1,CSCCC(NC(=O)CN)C(=O)O (centres undefined),-14.6% (inactive) and -11.8% (inactive)
2,CCCCc1ccc(OC2OC(COC(C)=O)C(OC(C)=O)C(OC(C)=O)C2OC(C)=O)cc1 (centres undefined),-14.3% (inactive) and 6.7% (inactive)
3,CC(C)(C)CC(C)(C)c1ccc(O)c(SSc2cc(C(C)(C)CC(C)(C)C)ccc2O)c1,-16.1% (inactive) and 4.4% (inactive)
4,CCCc1ccc(OC2OC(COC(C)=O)C(OC(C)=O)C(OC(C)=O)C2OC(C)=O)cc1 (centres undefined),-9.65% (inactive) and 2.4% (inactive)
5,COc1ccc(COC(=O)NCC(=O)NC(C)C(=O)NC(Cc2ccccc2)C(=O)OCc2ccccc2)cc1 (centres undefined),-10.4% (inactive) and -13.6% (inactive)
6,COC1OC2COC(c3ccccc3)OC2C(OC(C)=O)C1OC(C)=O (centres undefined),10.2% (inactive) and 6.9% (inactive)
7,Cc1cc(Cc2cc(C)c(O)c(C(=O)O)c2)cc(C(=O)O)c1O,10.1% (inactive) and -0.4% (inactive)
8,O=C1CCSSCCC(=O)NCCN1,8.6% (inactive) and -3.25% (inactive)
9,COC1C(C)OCOC2COCOC21 (centres undefined),2.2% (inactive) and -13.2% (inactive)
10,C[N+](C)(C)CCOC(=O)c1ccccc1CBr,22.8% (inactive) and 96.6% (active)
11,C[N+](C)(C)CCOP(=O)(O)OP(=O)([O-])OCC1CCC(n2ccc(N)nc2=O)O1 (centres undefined),-11.1% (inactive) and 0.25% (inactive)
12,C/C(=N\O)c1ccccc1,-20.4% (inactive) and -5.5% (inactive)
13,O=C(CC(=O)c1cccnc1)NC(=O)c1ccccc1,-2.5% (inactive) and -22.1% (inactive)
14,Cc1ccc(S(=O)(=O)NN)cc1,2.3% (inactive) and -9.9% (inactive)
15,O=c1oc2c(O)c(O)cc3c(=O)oc4c(O)c(O)cc1c4c23,18.6% (inactive) and -20.1% (inactive)
16,C/C(=N\NS(C)(=O)=O)C(C)(C)C,-0.2% (inactive) and 11.1% (inactive)
17,CCOC(=O)C(OC1OC(C(=O)OC)C(OC(C)=O)C(OC(C)=O)C1OC(C)=O)c1ccccc1 (centres undefined),-5.7% (inactive) and -8.3% (inactive)
